The full list was thinned out, with hits kept by preference.
CBFb-RUNX1 inh = CBF-beta/RUNX1 interaction disruption; AlphaScreen CBFb-His/RUNX1-biotin binding, biochemical; 230,000 tested, under 10 active; Q01196+Q13951; Potency, µM (top dose mostly 59.8 µM), usual class: inhibitors
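CBFb-His/RUNX1-biotin, 30 nM each, preincubated 20 min RT; compound 15 min RT; Ni + streptavidin beads 50 ng each, 90 min RT; AlphaScreen read.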
MBNL1 CUG block = inhibitors of human MBNL1 binding to CUG repeat RNA | Q9NR56 | TR-FRET MBNL1-His/biotin-(CUG)12 binding, 665/545 ratio | Potency, µM (series often up to 57.5 µM), hits mostly inhibitors | hit rate 0.036% among 280,000; active = well fitted inhibition curve with a large enough effect in the signal ratio, with a control signal flat, not every such curve was filed as active; inconclusive = small, poorly fitted or top-dose-only effect, or effect the other way, or a change in a side signal; inactive = no such curve, though single readings can be large or run the other way; the % refers to the signal ratio
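Compounds (final 92 nM to 58 uM) are added to His-tagged MBNL1 and biotin-(CUG)12, then terbium anti-His antibody and streptavidin-XL665 (5 nM final). After 60 min at room temperature, the 665/545 nm ratio is read.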
Menin-MLL FL inh = menin-MLL binding inhibition, fluorescein peptide | Fluorescence polarization, fluorescein-MLL peptide displacement from menin | FP activity change, % at 61.4 µM | 290,000 tested, under 10 active; active = well fitted curve in the direction sought with a large enough effect in the polarisation, not every such curve was filed as active; inconclusive = small, poorly fitted or top-dose-only effect, or effect the other way, or a change in a side signal; inactive = no such curve, though single readings can be large or run the other way; the % refers to the polarisation
Menin-MLL TR inh = inhibitors of human menin-MLL interaction, mutant MLL peptide; O00255; Menin + Texas Red MLL mutant peptide, fluorescence polarization; Potency, µM (titrated, usually from 61.6 µM), usual class: inhibitors; hit rate 0.23% among 270,000; AID 1768; active = well fitted inhibition curve with a large enough effect in the polarisation, with a control signal flat, not every such curve was filed as active; inconclusive = small, poorly fitted or top-dose-only effect, or effect the other way, or a change in a side signal; inactive = no such curve, though single readings can be large or run the other way; the % refers to the polarisation
MLL CXXC-DNA inh = inhibitors of human MLL CXXC domain-DNA interaction | Q03164 | MLL-CXXC / FITC-HOXA9 DNA fluorescence polarization | Potency, µM (highest dose often 115 µM), hits mostly inhibitors | hit rate 0.037% among 290,000 | AID 2662; active = well fitted inhibition curve with a large enough effect in the polarisation, with a control signal flat, not every such curve was filed as active; inconclusive = small, poorly fitted or top-dose-only effect, or effect the other way, or a change in a side signal; inactive = no such curve, though single readings can be large or run the other way; the % refers to the polarisation
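Steps: dispense CXXC domain solution (7 uM) → pin compounds or unlabeled HOX-A9 DNA control → 5 min ambient → add FLSN-HOX-A9 solution (50 nM) → spin → 30 min ambient → fluorescence polarization. Tris pH 7.5/NaCl/DTT/BSA buffer.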
MLL CXXC FP-Fl = inhibitors of human MLL CXXC domain-DNA interaction | shares compounds with MLL CXXC-DNA inh | MLL CXXC-DNA binding, fluorescein FP | Potency, µM (doses to about 345 µM), hits mostly inhibitors | hit rate 70% among 200 | AID 624160; note: nearly all actives have a fitted effect of over 80% in size
MLL CXXC FP-TR = inhibitors of human MLL CXXC domain-DNA interaction, Texas Red format | shares compounds with MLL CXXC-DNA inh | MLL CXXC-DNA binding, Texas Red fluorescence polarization | Potency, µM (titrated, usually from 345 µM), actives largely listed as inhibitors | hit rate 40% among 200 | AID 624161; note: nearly all actives have a fitted effect of over 75% in size
MLL CXXC TRF = MLL CXXC-DNA interaction inhibition, HTRF readout | shares compounds with MLL CXXC-DNA inh | MLL CXXC-DNA binding, HTRF, biochemical | Potency, µM (top dose mostly 172 µM), hits mostly inhibitors | hit rate 30% among 210 | AID 624162; note: nearly all actives have a fitted effect of over 80% in size
Hits are given with their value. Unless noted, calls come from the whole dose curve; as a rule, active = well fitted curve in the direction sought with a large enough effect; inconclusive = small, poorly fitted or top-dose-only effect, or another doubt; inactive = no such curve, though single readings can be large; an effect the other way counts as inactive or inconclusive.

Screening CCN1CCN(c2ccc(NC(=O)C(C)C)cc2Cl)CC1 returned CBFb-RUNX1 inh inactive, MBNL1 CUG block inactive, Menin-MLL FL inh inactive, Menin-MLL TR inh inactive and MLL CXXC-DNA inh inactive.
Cc1cc(/C=C2\C(=O)NC(=O)N(Cc3ccccc3)C2=O)c(C)n1-c1ccc(Cl)c(C(=O)O)c1 was read as CBFb-RUNX1 inh inactive, MBNL1 CUG block inactive, Menin-MLL FL inh inconclusive, Menin-MLL TR inh inactive and MLL CXXC-DNA inh inconclusive.
Screening NCc1cccnc1 returned Menin-MLL FL inh inactive, Menin-MLL TR inh inactive and MLL CXXC-DNA inh inactive.
For Cc1cc(/C=C2\C(=O)NC(=O)N(c3cccc(F)c3)C2=O)c(C)n1-c1ccc(C(=O)O)c(Cl)c1 the results were MBNL1 CUG block inactive, Menin-MLL FL inh inconclusive, Menin-MLL TR inh inactive, MLL CXXC-DNA inh 13µM, MLL CXXC FP-Fl inactive, MLL CXXC FP-TR 89µM and MLL CXXC TRF inactive.
Cc1cc(/C=C2\C(=O)NC(=O)N(Cc3ccco3)C2=O)c(C)n1-c1ccc(C(=O)O)cc1 was read as CBFb-RUNX1 inh inconclusive, MBNL1 CUG block inactive, Menin-MLL FL inh inactive, MLL CXXC-DNA inh 28µM, MLL CXXC FP-Fl 1.4µM, MLL CXXC FP-TR 142µM and MLL CXXC TRF inactive.
Screening O=C(O)CCC(=O)NCCC1=c2ccccc2=N/C1=C\c1c(O)n(Cc2ccc(F)cc2)c(=S)[nH]c1=O returned CBFb-RUNX1 inh inactive, MBNL1 CUG block inactive, Menin-MLL FL inh inactive, MLL CXXC-DNA inh 20µM, MLL CXXC FP-Fl 22µM, MLL CXXC FP-TR 56µM and MLL CXXC TRF 15µM.
For COc1cc(/C=N/NC(=O)CN2CCCCC2)ccc1OCc1ccccc1 the results were CBFb-RUNX1 inh inactive, MBNL1 CUG block inconclusive, Menin-MLL FL inh inactive, Menin-MLL TR inh inactive and MLL CXXC-DNA inh inactive.
`CCOP(=O)(OCC)C(O)c1cccnc1` (centres undefined) gave CBFb-RUNX1 inh inactive, MBNL1 CUG block inactive, Menin-MLL FL inh inactive and MLL CXXC-DNA inh inactive.
O=C(O)CCCC[C@@H]1SC[C@H]2NC(=O)N[C@@H]12 was read as CBFb-RUNX1 inh 13µM, Menin-MLL FL inh inactive and Menin-MLL TR inh inactive.
`O=C(C1CCCN(S(=O)(=O)c2cccc3nsnc23)C1)N1CCC2(CC1)OCCO2` (centres undefined) gave CBFb-RUNX1 inh inactive, MBNL1 CUG block inconclusive, Menin-MLL FL inh inactive, Menin-MLL TR inh inactive and MLL CXXC-DNA inh inactive.
Screening Cc1ccc(N2C(=O)NC(=O)/C(=C\c3cc(C)n(-c4ccc(C(=O)O)cc4)c3C)C2=O)cc1 returned MBNL1 CUG block inactive, Menin-MLL FL inh inactive, Menin-MLL TR inh inactive and MLL CXXC-DNA inh inactive.
Screening CN1C(=O)C(c2ccc([N+](=O)[O-])cc2[N+](=O)[O-])C(=O)N(C)C1=O returned MBNL1 CUG block inconclusive, Menin-MLL FL inh inactive, Menin-MLL TR inh inactive, MLL CXXC-DNA inh 40µM, MLL CXXC FP-Fl inconclusive, MLL CXXC FP-TR inconclusive and MLL CXXC TRF inactive.
`Cc1cc(/C=C2\C(=O)NC(=O)N(Cc3ccccc3Cl)C2=O)c(C)n1-c1ccc(C(=O)O)cc1` gave CBFb-RUNX1 inh inconclusive, MBNL1 CUG block inactive, Menin-MLL FL inh inactive, Menin-MLL TR inh inconclusive, MLL CXXC-DNA inh inconclusive, MLL CXXC FP-Fl 14µM, MLL CXXC FP-TR 50µM and MLL CXXC TRF inconclusive.
`Cc1cc(/C=C2\C(=O)NC(=O)N(c3ccc(F)cc3)C2=O)c(C)n1-c1ccc(C(=O)O)cc1` gave CBFb-RUNX1 inh inactive, MBNL1 CUG block inactive, Menin-MLL FL inh inconclusive, Menin-MLL TR inh inactive, MLL CXXC-DNA inh inconclusive, MLL CXXC FP-Fl 36µM, MLL CXXC FP-TR 100µM and MLL CXXC TRF inactive.
Screening COc1ccc(F)cc1C(=O)C1CCCN(Cc2ccc(O)cc2)C1 (centres undefined) returned MBNL1 CUG block inactive, Menin-MLL FL inh inactive, Menin-MLL TR inh inactive and MLL CXXC-DNA inh inactive.
`C[n+]1c2cc(N)ccc2cc2ccc(N)cc21` gave CBFb-RUNX1 inh inactive, Menin-MLL FL inh inconclusive, Menin-MLL TR inh inactive, MLL CXXC-DNA inh inconclusive, MLL CXXC FP-Fl 0.63µM, MLL CXXC FP-TR 142µM and MLL CXXC TRF 97µM.
Screening Cc1ccc(N2C(=O)NC(=O)/C(=C\c3cc(C)n(-c4cc(C(=O)O)cc(C(=O)O)c4)c3C)C2=O)cc1 returned MBNL1 CUG block inactive, Menin-MLL FL inh inactive, Menin-MLL TR inh inactive, MLL CXXC-DNA inh 8.9µM, MLL CXXC FP-Fl 36µM, MLL CXXC FP-TR 40µM and MLL CXXC TRF 122µM.
`COc1ccc2c(c1OC)C(=O)OC2c1c(O)n(Cc2ccc(F)cc2)c(=O)[nH]c1=O` (centres undefined) gave CBFb-RUNX1 inh inactive, MBNL1 CUG block inactive, Menin-MLL FL inh inactive, Menin-MLL TR inh inactive, MLL CXXC-DNA inh 13µM, MLL CXXC FP-Fl 25µM, MLL CXXC FP-TR 113µM and MLL CXXC TRF 97µM.
O=c1[nH]c(=O)n(Cc2ccc(F)cc2)c(O)c1C=NCc1cccnc1 was read as CBFb-RUNX1 inh inactive, MBNL1 CUG block inactive, Menin-MLL FL inh inactive, Menin-MLL TR inh inactive and MLL CXXC-DNA inh inactive.
`NC(=O)[C@@H]1CCCN1C(=O)[C@H](Cc1ccccc1)NC(=O)[C@@H]1CCCN1C(=O)[C@@H](N)Cc1ccc(O)cc1` gave CBFb-RUNX1 inh inactive.
`Cc1ccc(N)cc1N` gave CBFb-RUNX1 inh inactive.
For Cc1c(CCN)ccc2c1[nH]c1ccccc12 the results were CBFb-RUNX1 inh inactive, MBNL1 CUG block inactive, Menin-MLL FL inh inactive, Menin-MLL TR inh inactive and MLL CXXC-DNA inh inactive.
For CC[C@@H](CO)NC(=O)[C@@H]1C=C2c3cccc4[nH]cc(c34)C[C@H]2N(C)C1 the results were CBFb-RUNX1 inh inconclusive, Menin-MLL FL inh inconclusive, Menin-MLL TR inh inactive, MLL CXXC FP-Fl inactive, MLL CXXC FP-TR inactive and MLL CXXC TRF inactive.
Screening O=C(C(=O)N1CC=C(c2ccccc2)CC1)c1c[nH]c2ccccc12 returned CBFb-RUNX1 inh inactive, MBNL1 CUG block inactive, Menin-MLL FL inh inconclusive, Menin-MLL TR inh inactive and MLL CXXC-DNA inh inactive.
`CCCCOP(=O)(OCCCC)C(Nc1ccc(C(=O)OCC)cc1)c1ccncc1` (centres undefined) gave MBNL1 CUG block inactive, Menin-MLL FL inh inactive, Menin-MLL TR inh 3.2µM and MLL CXXC-DNA inh inactive.
